Experiments:
Details in all cases: Compound Concentration (nM):1000
PLK3 = tested on: PLK3
PLK4 = tested on: PLK4
PRKCD = tested on: PRKCD
PRKCE = tested on: PRKCE
PRKCH = tested on: PRKCH
PRKCI = tested on: PRKCI
PRKCQ = tested on: PRKCQ
PRKD1 = tested on: PRKD1
PRKD2 = tested on: PRKD2
PRKD3 = tested on: PRKD3
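Note: KINOMEscan scanMAX binding as percent activity remaining versus control; lower means stronger binding.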

COc1cccc(-c2c[nH]c3c(N/N=C/c4ccncc4)ncnc23)c1 [GW814408X]
Percent Control (PLK3): 100%
Percent Control (PLK4): 96%
Percent Control (PRKCD): 100%
Percent Control (PRKCE): 100%
Percent Control (PRKCH): 100%
Percent Control (PRKCI): 30%
Percent Control (PRKCQ): 100%
Percent Control (PRKD1): 100%
Percent Control (PRKD2): 100%
Percent Control (PRKD3): 91%

CCn1c(-c2nonc2N)nc2c(C#CC(C)(C)O)nc(OCCNC)cc21.Cl [GSK949675]
Percent Control (PLK3): 100%
Percent Control (PLK4): 90%
Percent Control (PRKCD): 40%
Percent Control (PRKCE): 0%
Percent Control (PRKCH): 15%
Percent Control (PRKCI): 61%
Percent Control (PRKCQ): 3.3%
Percent Control (PRKD1): 95%
Percent Control (PRKD2): 100%
Percent Control (PRKD3): 88%

CCS(=O)(=O)c1ccc(OC)c(Nc2ncc(-c3cccc(OC)c3)o2)c1 [GW580509X]
Percent Control (PLK3): 94%
Percent Control (PLK4): 50%
Percent Control (PRKCD): 100%
Percent Control (PRKCE): 62%
Percent Control (PRKCH): 100%
Percent Control (PRKCI): 100%
Percent Control (PRKCQ): 100%
Percent Control (PRKD1): 100%
Percent Control (PRKD2): 100%
Percent Control (PRKD3): 100%

CC1=C(C(=O)Nc2ccc3[nH]ncc3c2)C(c2ccc3ccccc3c2)CC(=O)N1 (centres unmarked) [GSK270822A]
Percent Control (PLK3): 82%
Percent Control (PLK4): 88%
Percent Control (PRKCD): 100%
Percent Control (PRKCE): 100%
Percent Control (PRKCH): 100%
Percent Control (PRKCI): 80%
Percent Control (PRKCQ): 82%
Percent Control (PRKD1): 100%
Percent Control (PRKD2): 100%
Percent Control (PRKD3): 22%

C[C@@H](Oc1cc(-n2cnc3ccc(OC4CCN(C)CC4)cc32)sc1C(N)=O)c1ccccc1Cl [GSK579289A]
Percent Control (PLK3): 19%
Percent Control (PLK4): 78%
Percent Control (PRKCD): 66%
Percent Control (PRKCE): 100%
Percent Control (PRKCH): 100%
Percent Control (PRKCI): 43%
Percent Control (PRKCQ): 58%
Percent Control (PRKD1): 100%
Percent Control (PRKD2): 84%
Percent Control (PRKD3): 70%

CCS(=O)(=O)c1ccc(OC)c(Nc2ncc(-c3cccc(F)c3)o2)c1 [GW621970X]
Percent Control (PLK3): 100%
Percent Control (PLK4): 40%
Percent Control (PRKCD): 100%
Percent Control (PRKCE): 100%
Percent Control (PRKCH): 100%
Percent Control (PRKCI): 100%
Percent Control (PRKCQ): 100%
Percent Control (PRKD1): 100%
Percent Control (PRKD2): 100%
Percent Control (PRKD3): 85%

Cc1cc(O)cc(C)c1/C=C/c1cncc(C(N)=O)c1 [GW435821X]
Percent Control (PLK3): 90%
Percent Control (PLK4): 85%
Percent Control (PRKCD): 87%
Percent Control (PRKCE): 93%
Percent Control (PRKCH): 100%
Percent Control (PRKCI): 100%
Percent Control (PRKCQ): 90%
Percent Control (PRKD1): 100%
Percent Control (PRKD2): 100%
Percent Control (PRKD3): 79%

Cl.O=C(O[C@H]1CN[C@H](C#Cc2cc3ncnc(Nc4ccc5c(cnn5Cc5ccccc5)c4)c3s2)C1)N1CCOCC1 [GSK200398A]
Percent Control (PLK3): 91%
Percent Control (PLK4): 69%
Percent Control (PRKCD): 100%
Percent Control (PRKCE): 88%
Percent Control (PRKCH): 100%
Percent Control (PRKCI): 100%
Percent Control (PRKCQ): 64%
Percent Control (PRKD1): 100%
Percent Control (PRKD2): 93%
Percent Control (PRKD3): 100%

Nc1ncnc2occ(-c3ccc(NC(=O)Nc4cc(C(F)(F)F)ccc4F)cc3)c12 [GW770249X]
Percent Control (PLK3): 16%
Percent Control (PLK4): 80%
Percent Control (PRKCD): 76%
Percent Control (PRKCE): 94%
Percent Control (PRKCH): 100%
Percent Control (PRKCI): 100%
Percent Control (PRKCQ): 100%
Percent Control (PRKD1): 100%
Percent Control (PRKD2): 100%
Percent Control (PRKD3): 85%

CN(C)CCNC(=O)Nc1ccc(N(C)c2ccnc(Nc3ccc(CS(C)(=O)=O)cc3)n2)cc1.Cl [GW830900A]
Percent Control (PLK3): 90%
Percent Control (PLK4): 24%
Percent Control (PRKCD): 100%
Percent Control (PRKCE): 100%
Percent Control (PRKCH): 100%
Percent Control (PRKCI): 85%
Percent Control (PRKCQ): 100%
Percent Control (PRKD1): 100%
Percent Control (PRKD2): 100%
Percent Control (PRKD3): 100%

O=C1Nc2ccc(C(=O)c3ccco3)cc2C1=Cc1cc(Cl)c(O)c(Cl)c1 [GW406108X]
Percent Control (PLK3): 37%
Percent Control (PLK4): 63%
Percent Control (PRKCD): 100%
Percent Control (PRKCE): 100%
Percent Control (PRKCH): 100%
Percent Control (PRKCI): 100%
Percent Control (PRKCQ): 100%
Percent Control (PRKD1): 100%
Percent Control (PRKD2): 100%
Percent Control (PRKD3): 100%

COc1ccc2[nH]c3c4[nH]c5ccc(OC)cc5c4c4c(c3c2c1)C(=O)NC4=O [GW296115X]
Percent Control (PLK3): 88%
Percent Control (PLK4): 1.4%
Percent Control (PRKCD): 93%
Percent Control (PRKCE): 75%
Percent Control (PRKCH): 35%
Percent Control (PRKCI): 63%
Percent Control (PRKCQ): 44%
Percent Control (PRKD1): 68%
Percent Control (PRKD2): 62%
Percent Control (PRKD3): 75%

COc1cc2ncn(-c3cc(O[C@H](C)c4ccccc4Cl)c(C(N)=O)s3)c2cc1OC [GSK237701A]
Percent Control (PLK3): 2%
Percent Control (PLK4): 30%
Percent Control (PRKCD): 100%
Percent Control (PRKCE): 91%
Percent Control (PRKCH): 100%
Percent Control (PRKCI): 78%
Percent Control (PRKCQ): 100%
Percent Control (PRKD1): 100%
Percent Control (PRKD2): 100%
Percent Control (PRKD3): 49%

COc1cc(C)c(N(C)C(=O)CN(C)C)cc1Nc1nc(Nc2cccc(F)c2C(N)=O)c2cc[nH]c2n1 [GSK2219385]
Percent Control (PLK3): 94%
Percent Control (PLK4): 84%
Percent Control (PRKCD): 100%
Percent Control (PRKCE): 100%
Percent Control (PRKCH): 100%
Percent Control (PRKCI): 82%
Percent Control (PRKCQ): 92%
Percent Control (PRKD1): 100%
Percent Control (PRKD2): 89%
Percent Control (PRKD3): 88%

NS(=O)(=O)c1ccc(N/N=C2\C(=O)Nc3ccc(C(=O)NCCc4c[nH]cn4)cc32)cc1 [GW300660X]
Percent Control (PLK3): 76%
Percent Control (PLK4): 81%
Percent Control (PRKCD): 100%
Percent Control (PRKCE): 98%
Percent Control (PRKCH): 100%
Percent Control (PRKCI): 90%
Percent Control (PRKCQ): 100%
Percent Control (PRKD1): 100%
Percent Control (PRKD2): 100%
Percent Control (PRKD3): 85%

CN(C)c1cc2c(Nc3ccc4c(cnn4Cc4ccccc4)c3)ncnc2cn1 [GW282974X]
Percent Control (PLK3): 100%
Percent Control (PLK4): 66%
Percent Control (PRKCD): 100%
Percent Control (PRKCE): 100%
Percent Control (PRKCH): 97%
Percent Control (PRKCI): 88%
Percent Control (PRKCQ): 100%
Percent Control (PRKD1): 100%
Percent Control (PRKD2): 95%
Percent Control (PRKD3): 89%

CC(C)COC(=O)c1ccc2c(c1)/C(=C/Nc1ccc(S(N)(=O)=O)cc1)C(=O)N2 [GW416981X]
Percent Control (PLK3): 83%
Percent Control (PLK4): 64%
Percent Control (PRKCD): 100%
Percent Control (PRKCE): 100%
Percent Control (PRKCH): 100%
Percent Control (PRKCI): 100%
Percent Control (PRKCQ): 100%
Percent Control (PRKD1): 100%
Percent Control (PRKD2): 100%
Percent Control (PRKD3): 61%

COc1ccc2cc(-c3c(-c4ccncc4)nc(-c4ccc(S(C)(=O)=O)cc4C)n3C)ccc2c1 [SB-633825]
Percent Control (PLK3): 67%
Percent Control (PLK4): 85%
Percent Control (PRKCD): 91%
Percent Control (PRKCE): 90%
Percent Control (PRKCH): 100%
Percent Control (PRKCI): 68%
Percent Control (PRKCQ): 59%
Percent Control (PRKD1): 84%
Percent Control (PRKD2): 100%
Percent Control (PRKD3): 29%

NS(=O)(=O)c1ccc(N/N=C2\C(=O)Nc3ccc(C(=O)NCc4ccncc4)cc32)cc1 [GW300657X]
Percent Control (PLK3): 83%
Percent Control (PLK4): 39%
Percent Control (PRKCD): 100%
Percent Control (PRKCE): 97%
Percent Control (PRKCH): 96%
Percent Control (PRKCI): 80%
Percent Control (PRKCQ): 100%
Percent Control (PRKD1): 100%
Percent Control (PRKD2): 94%
Percent Control (PRKD3): 85%

COc1ccc(COc2ccc(Cc3cnc(N)nc3N)cc2OC)cc1 [GW632580X]
Percent Control (PLK3): 97%
Percent Control (PLK4): 72%
Percent Control (PRKCD): 71%
Percent Control (PRKCE): 100%
Percent Control (PRKCH): 100%
Percent Control (PRKCI): 88%
Percent Control (PRKCQ): 79%
Percent Control (PRKD1): 100%
Percent Control (PRKD2): 100%
Percent Control (PRKD3): 100%
